Measured values reported in PubChem BioAssay (Tox21).
Records with an inconclusive call do not appear. Active and inactive are the calls of the source. Unless noted, calls come from the whole dose curve; as a rule, active = well fitted curve in the direction sought with a large enough effect in the repeat runs; inconclusive = weak or mixed curves; inactive = no such curve, though single readings can be large; an effect the other way counts as inactive or inconclusive.

Columns and labels:
[1] = qHTS assay to identify small molecule that activate the aryl hydrocarbon receptor (AhR) signaling pathway - cell viability counter screen (AID 743086);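 note: HepG2 liver cells carrying the AhR DRE luciferase reporter; series mostly up to about 70 µM; nearly all actives have a fitted effect of over 45% in size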
How it was run: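 HepG2-AhR-luc (HG2L7.5c1) cells, 4000/well, treated 24 h at 37 C with compound; viability measured as CellTiter-Fluor fluorescence after 30 min in the same wells as the luciferase read.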

[2] = target: Peroxisome proliferator-activated receptor gamma (Homo sapiens) (UniProt P37231); test: qHTS assay to identify small molecule agonists of the peroxisome proliferator-activated receptor gamma (PPARg) signaling pathway (AID 743094; active = well fitted activation curve with a large enough effect in the signal ratio in the repeat runs, not every such curve was filed as active; the % refers to the signal ratio)
How it was run: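 Fluorescence-based beta-lactamase readout in HEK293H PPARg UAS-bla cells after 17 h compound exposure (37C) and 1 h B/G FRET substrate incubation at room temperature.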

[3] = target: Peroxisome proliferator-activated receptor gamma (Homo sapiens) (UniProt P37231); test: qHTS assay to identify small molecule antagonists of the peroxisome proliferator-activated receptor gamma (PPARg) signaling pathway (AID 743191; calls by dose curve; note: series mostly up to about 63 µM; nearly all actives have a fitted effect of over 30% in size)
How it was run: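 GeneBLAzer PPARg UAS-bla HEK293H cells, 5 h post-plating, exposed to compounds 17 h at 37C. LiveBLAzer B/G FRET substrate added for 1 h at room temperature; beta-lactamase reporter read by fluorescence intensity.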

[4] = qHTS assay to identify small molecule antagonists of the peroxisome proliferator-activated receptor gamma (PPARg) signaling pathway - cell viability counter screen (AID 743194); note: nearly all actives have a fitted effect of over 55% in size
How it was run: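 Cytotoxicity counter screen in PPARg-bla HEK293H cells, same wells as reporter assay. Compounds plus 50 nM rosiglitazone (final) for 17 h at 37 C, then viability read by CellTiter-Glo luminescence.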

[5] = qHTS assay for small molecule agonists of the antioxidant response element (ARE) signaling pathway (AID 743202; active = well fitted activation curve with a large enough effect in the signal ratio in the repeat runs, not every such curve was filed as active; the % refers to the signal ratio)
How it was run: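 HepG2 ARE-bla reporter line, 2,000 cells/well; 5 h preincubation 37 C/5% CO2; compound (DMSO) 16 h 37 C; B/G FRET substrate 2 h RT; fluorescence intensity.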

[6] = qHTS assay for small molecule agonists of the antioxidant response element (ARE) signaling pathway - cell viability counter screen (AID 743203; calls by dose curve; note: nearly all actives have a fitted effect of over 55% in size)
How it was run: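 Parallel cytotoxicity read-out for the ARE-bla screen: HepG2 reporter cells, 16 hrs with compounds, then CellTiter-Glo luminescence.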

[7] = qHTS assay for small molecule activators of the heat shock response signaling pathway - cell viability counter screen (AID 743209); note: nearly all actives have a fitted effect of over 50% in size
How it was run: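 To flag cytotoxic compounds, HSE-bla HeLa cells plated at 1500 cells/well were dosed for 5 h at 37 C, followed by the reporter FRET read and then CellTiter-Glo, with luminescence recorded 30 min after reagent addition.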

[8] = qHTS assay for small molecule activators of the heat shock response signaling pathway (AID 743210; active = well fitted activation curve with a large enough effect in the signal ratio in the repeat runs, with a control signal flat, not every such curve was filed as active; the % refers to the signal ratio;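 note: HeLa cells with beta-lactamase reporter driven by heat shock elements; series mostly up to about 63 µM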)
How it was run: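 Beta-lactamase reporter read-out: FRET substrate fluorescence after 2.5 h at RT, following 5 h compound treatment at 37 C of HeLa cells carrying HSE-driven bla reporter; quantitative HTS format.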

[9] = qHTS assay to identify small molecule agonists of the peroxisome proliferator-activated receptor delta (PPARd) signaling pathway - cell viability counter screen (AID 743211); note: nearly all actives have a fitted effect of over 55% in size
How it was run: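 HEK293H PPARd-bla, 3000 cells/well; 5 h preincubation 37C/5% CO2; cpd in DMSO, 17 h 37C; B/G FRET substrate 2 h RT; CellTiter-Glo 30 min RT, luminescence.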

[10] = target: Aryl hydrocarbon receptor (Homo sapiens) (UniProt P35869); test: qHTS assay to identify small molecule that activate the aryl hydrocarbon receptor (AhR) signaling pathway (AID 743085);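 note: HG2L7.5c1 human HepG2 liver cells with stably integrated DRE-driven firefly reporter; series mostly up to about 70 µM; nearly all actives have a fitted effect of over 15% in size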
How it was run: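 Cell line HG2L7.5c1 (human hepatoma, 20× DRE-luc). Plated, 5 h 37C, compound/DMSO added, 24 h 37C. CellTiter-Fluor 30 min 37C → fluorescence; then ONE-Glo 30 min RT → luminescence.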

Measured: Potency

Sequence of Peroxisome proliferator-activated receptor gamma (Homo sapiens) (P37231 whole entry, looked up): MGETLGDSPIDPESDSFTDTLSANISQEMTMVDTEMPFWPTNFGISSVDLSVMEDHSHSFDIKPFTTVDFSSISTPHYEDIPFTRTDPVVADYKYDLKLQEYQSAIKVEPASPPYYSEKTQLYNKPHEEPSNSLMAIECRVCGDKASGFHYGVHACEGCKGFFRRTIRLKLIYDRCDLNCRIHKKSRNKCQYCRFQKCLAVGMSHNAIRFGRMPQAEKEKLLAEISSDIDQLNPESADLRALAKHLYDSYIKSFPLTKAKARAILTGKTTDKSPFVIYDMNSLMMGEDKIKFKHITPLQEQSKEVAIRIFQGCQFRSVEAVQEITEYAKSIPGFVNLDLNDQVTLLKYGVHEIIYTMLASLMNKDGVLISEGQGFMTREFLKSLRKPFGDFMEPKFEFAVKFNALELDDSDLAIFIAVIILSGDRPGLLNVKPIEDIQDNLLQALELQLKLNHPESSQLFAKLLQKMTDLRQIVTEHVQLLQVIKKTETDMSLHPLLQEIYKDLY
Sequence of Aryl hydrocarbon receptor (Homo sapiens) (P35869 whole entry, looked up): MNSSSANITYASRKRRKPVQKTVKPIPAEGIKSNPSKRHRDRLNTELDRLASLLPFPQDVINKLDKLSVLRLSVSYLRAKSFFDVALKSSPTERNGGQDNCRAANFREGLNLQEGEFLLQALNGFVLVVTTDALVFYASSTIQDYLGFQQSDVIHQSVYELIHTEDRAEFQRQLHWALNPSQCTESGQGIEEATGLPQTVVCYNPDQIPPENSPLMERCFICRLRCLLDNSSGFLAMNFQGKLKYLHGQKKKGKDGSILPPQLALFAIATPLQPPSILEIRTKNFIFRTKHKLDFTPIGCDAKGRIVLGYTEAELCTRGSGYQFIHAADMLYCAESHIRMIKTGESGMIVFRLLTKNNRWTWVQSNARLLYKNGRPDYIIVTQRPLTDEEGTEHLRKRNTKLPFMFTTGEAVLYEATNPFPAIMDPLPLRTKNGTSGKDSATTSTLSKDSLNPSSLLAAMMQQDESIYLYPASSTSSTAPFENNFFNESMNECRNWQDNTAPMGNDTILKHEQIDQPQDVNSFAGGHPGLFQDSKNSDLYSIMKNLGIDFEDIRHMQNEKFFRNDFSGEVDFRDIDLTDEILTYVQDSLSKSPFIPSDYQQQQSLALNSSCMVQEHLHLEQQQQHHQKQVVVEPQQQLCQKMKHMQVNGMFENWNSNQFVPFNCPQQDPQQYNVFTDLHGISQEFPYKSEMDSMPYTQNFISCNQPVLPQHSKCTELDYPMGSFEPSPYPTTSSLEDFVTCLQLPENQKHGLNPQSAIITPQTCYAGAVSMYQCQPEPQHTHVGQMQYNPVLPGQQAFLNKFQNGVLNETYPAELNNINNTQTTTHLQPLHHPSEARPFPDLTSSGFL

CCCCCCCOC(C)=O
not listed: [10]
inactive: all other assays above

CCCCC(CC)COC(=O)CC#N (centres undefined)
not listed: [10]
inactive: all other assays above

CC1(C)C(=O)C(C)(C)C1=O
not listed: [2] | [3]
inactive: all other assays above

CCc1ccc(CC)cc1
not listed: [2] | [4] | [9]
inactive: all other assays above

CCC(=O)OCCOc1ccccc1
not listed: [2] | [5] | [6]
inactive: all other assays above

O=C(O)Cc1c(Cl)ccc(Cl)c1Cl
not listed: [1] | [2]
inactive: all other assays above

CC(=O)Nc1ccc(S(=O)(=O)Nc2cc(C)on2)cc1
not listed: [3] | [4] | [10]
inactive: all other assays above

C[C@]12C=CC(=O)C=C1[C@@H](F)C[C@@H]1[C@@H]2[C@@H](O)C[C@@]2(C)[C@H]1CC[C@]2(O)C(=O)CO
not listed: [4] | [10]
inactive: all other assays above

CCCCCCCC(=O)N(C)C
not listed: [10]
inactive: all other assays above

COCc1nnc(-c2ccc[n+]([O-])c2)n1-c1c(Cl)c(Cl)cc2[nH]c(=O)c(=O)[nH]c12
not listed: [4] | [10]
inactive: all other assays above

CC(C)(C)NCC(O)COc1cccc2c1CCC(=O)N2 (centres undefined)
not listed: [10]
inactive: all other assays above

CCCCCC(=O)CC
not listed: [3] | [4] | [10]
inactive: all other assays above

CCOC(=O)c1ccc(N(C)C)cc1
inactive: [1] | [2] | [6] | [7] | [9]

CC(CN1CC(=O)NC(=O)C1)N1CC(=O)NC(=O)C1 (centres undefined)
not listed: [3] | [5] | [10]
inactive: all other assays above

CCCCCCCCCCCBr
not listed: [3] | [10]
inactive: all other assays above

CC(C)(O)c1ccc(C(C)(C)O)cc1
not listed: [4] | [7] | [10]
inactive: all other assays above

CCN1CCN(C(=O)N[C@@H](C(=O)N[C@@H]2C(=O)N3C(C(=O)O)=C(CSc4nnnn4C)CS[C@H]23)c2ccc(O)cc2)C(=O)C1=O
not listed: [5] | [10]
inactive: all other assays above

CN1CCN(C(=O)C2CCCCC2)CC1
not listed: [4] | [6] | [10]
inactive: all other assays above

CN(C)CCC[C@@]1(c2ccc(F)cc2)OCc2cc(C#N)ccc21
inactive: [1] | [2] | [4] | [7] | [8] | [9]

CC(C)c1cc(C(C)C)cc(C(C)C)c1
not listed: [3] | [10]
inactive: all other assays above

COCCCOc1cc(C[C@@H](C[C@H](N)[C@@H](O)C[C@H](C(=O)NCC(C)(C)C(N)=O)C(C)C)C(C)C)ccc1OC
not listed: [10]
inactive: all other assays above

O=C(O)COc1ccc2ccccc2c1
not listed: [4] | [5] | [10]
inactive: all other assays above

CCCCNCC
not listed: [6] | [8] | [10]
inactive: all other assays above

CCCCCCC(O)CO (centres undefined)
not listed: [5] | [6] | [10]
inactive: all other assays above

CCC(C)SSC(C)CC (centres undefined)
not listed: [3] | [5] | [10]
inactive: all other assays above
